Shiga toxin inh: inhibitors of Shiga toxin in Vero cells; Vero cells, Shiga toxin protein synthesis inhibition reporter; inhibition, % at 38.7 µM; 290,000 compounds, 9.2% hits; AID 2315; in the data active = inhibition mostly above about 28%, no sharp cut-off; inactive = mostly below about 43%; note: 0% is about no effect
CHX counter: affects cycloheximide protein synthesis inhibition readout, counter-screen | cell reporter, cycloheximide protein synthesis inhibition counterscreen | max response, % | 300,000 compounds, 12% hits | AID 2314; in the data active = max response mostly above about 13%, no sharp cut-off; inactive = mostly below about 14%; note: read at 38.3 µM for the half of the compounds with a filed dose; 0% is about no effect
Pf growth 96h: P. falciparum growth inhibition at 96 hours | P. falciparum luciferase reporter growth, 96 h | 320,000 compounds, 6.9% hits | Potency, µM (doses to about 28.7 µM), for the others: at the top dose activity change, negative = inhibition, most hits filed as inhibitors | AID 504834; note: potency is the fitted concentration of half-maximal effect; % is set by controls: 0 for no effect and ±100 for the full control effect
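P. falciparum expressing integrated firefly luciferase, in erythrocytes at 2% hematocrit, 0.05% parasitemia, incubated with compounds 96 h at 37 C, 5% CO2. Growth inhibition read as loss of luminescence; two-generation exposure targets delayed-death apicoplast inhibitors.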
Pf growth 48h: P. falciparum growth inhibition at 48 hours (one generation). Potency, µM (titrated, usually from 28.7 µM), for inactives: at the highest dose activity change, negative = inhibition, actives largely listed as inhibitors. P. falciparum luciferase growth in erythrocytes, 48 h. AID 504832. 310,000 compounds, 5.9% hits; note: potency is the fitted concentration of half-maximal effect; % is set by controls: 0 for no effect and ±100 for the full control effect
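Here the parasites carry a stable luciferase gene and grow inside erythrocytes in Albumax-based RPMI medium with compound for one erythrocytic cycle. Activity is scored as loss of luminescent signal.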
Active calls of the source: *; [ ] = another dose, or the depositor's remark. A selection: hits, their analogues and other compounds. The true share with any hit is near 21%. Unless noted, calls come from the whole dose curve; as a rule, active = well fitted inhibition curve with a large enough effect; inconclusive = small, poorly fitted or top-dose-only effect, or another doubt; inactive = no such curve, though single readings can be large or run the other way.

`CCOC(=O)C1=C(CSc2nc(CC)c(C)cc2C#N)OC(N)=C(C#N)C1c1ccc(OC)cc1` (stereo not drawn) gave Shiga toxin inh 15.0, CHX counter -1.4, Pf growth 96h inconclusive and Pf growth 48h inconclusive.
Screening COc1cc(/C=C(\C#N)C(=O)Nc2ccccc2F)ccc1OCCN1CCOCC1 returned Shiga toxin inh 13.5, CHX counter 25.0*, Pf growth 96h -9.5% and Pf growth 48h 63.8%.
CC(CN1CCCCC1)OC(=O)c1ccc2c(c1)OCCO2 (stereo not drawn) was read as Shiga toxin inh 69.8*, CHX counter 43.2*, Pf growth 96h 0.1% and Pf growth 48h 35.5%.
For COc1cccc(C(=O)Nc2nnc(-c3cccs3)s2)c1 the results were Shiga toxin inh 89.3*, CHX counter 24.5* and Pf growth 96h inconclusive.
Screening CCOc1ccccc1NC(=O)CCc1c(C)nn(-c2ccc(N3CCCCC3)nn2)c1C returned Shiga toxin inh 7.5, CHX counter 10.8, Pf growth 96h inconclusive and Pf growth 48h inconclusive.
Cc1cccc(OC(C)C(=O)N2CCCN(C)CC2)c1C (stereo not drawn) was read as Shiga toxin inh -26.4, CHX counter 4.7, Pf growth 96h inconclusive and Pf growth 48h -15.4%.
`COc1cccc(-n2nnnc2SCC(=O)Nc2ccc3c(c2)OCCO3)c1` gave Shiga toxin inh -18.7, CHX counter -4.5 and Pf growth 96h 6.9%.
Screening Cc1cc(NCCO)c2cc(O)ccc2n1 returned Shiga toxin inh -8.4, CHX counter -4.8 and Pf growth 96h inconclusive.
For Cc1ccc(F)cc1NC(=O)CCc1c(C)nn(-c2ccc(N3CCCCC3)nn2)c1C the results were Shiga toxin inh 24.4, CHX counter 30.8*, Pf growth 96h 2.1% and Pf growth 48h inconclusive.
Screening CSc1ccccc1OCc1cc(C(=O)N2CCN(C3CCCC3)C(=O)C2)no1 returned Shiga toxin inh 41.0*, CHX counter 54.2*, Pf growth 96h inconclusive and Pf growth 48h inconclusive.
CC(C)(C)NC(=O)C(=O)N/N=C/c1ccc(F)cc1 was read as Shiga toxin inh 47.9*, CHX counter 26.1*, Pf growth 96h -4.8% and Pf growth 48h 2.8%.
CCCOc1ccc(C2C(C(=O)/C=C/c3ccco3)=C(O)C(=O)N2CCN2CCOCC2)cc1OC (stereo not drawn) was read as Shiga toxin inh -1.3, CHX counter -2.4, Pf growth 96h -21.2% and Pf growth 48h 14.8%.
Screening COCCn1c(C)cc(/C=C(\C#N)C(=O)OCC(=O)N(C)c2c(N)n(Cc3ccccc3)c(=O)[nH]c2=O)c1C returned Pf growth 96h 13.1µM* and Pf growth 48h inconclusive.
COc1ccc(-n2nnnc2SCC(=O)Nc2ccc3c(c2)OCCO3)c(OC)c1 was read as Shiga toxin inh 74.1*, CHX counter 46.0*, Pf growth 96h inconclusive and Pf growth 48h 16.3%.
`COc1ccc(-n2c(=S)[nH]c3cc(C(=O)N4CCN(c5ccccc5)CC4)ccc3c2=O)cc1` gave Shiga toxin inh -6.0, CHX counter -5.0, Pf growth 96h 2.08µM* and Pf growth 48h -8.8%.
CC(=O)N(CCN(C(C)=O)c1ccccc1)c1ccccc1 was read as Shiga toxin inh -7.5, CHX counter -1.7 and Pf growth 48h -5.7%.
Screening CCn1nccc1C(=O)Nc1ccc(C)c(C)c1 returned Shiga toxin inh 62.4*, CHX counter 34.0*, Pf growth 96h inconclusive and Pf growth 48h 62.8%.
N/C(=N\OC(=O)COc1ccc(Cl)cc1Br)c1ccncc1 was read as Shiga toxin inh 136.8*, CHX counter 63.8*, Pf growth 96h 108.3% and Pf growth 48h inactive.
Cc1cc(C)cc(C(=O)NC(CC(N)=O)c2ccc(N3CCCCCC3)c([N+](=O)[O-])c2)c1 (stereo not drawn) was read as Shiga toxin inh -2.2, CHX counter -1.7, Pf growth 96h 4.2% and Pf growth 48h 8.8%.
For O=C(CCC(=O)Nc1ccc(F)cc1)N/N=C/c1cccc(Br)c1 the results were Shiga toxin inh -7.1, CHX counter 13.7, Pf growth 96h -16.9% and Pf growth 48h 28.8%.
COc1ccc(NC(=O)CCN2C(=O)c3cccc([N+](=O)[O-])c3C2=O)cc1 was read as Shiga toxin inh 8.6, CHX counter -1.6, Pf growth 96h -11.6% and Pf growth 48h 44.5%.
For CCOc1ccc(-n2c(SCc3ccc([N+](=O)[O-])cc3)nnc2-c2ccccc2)cc1 the results were Shiga toxin inh -6.2, CHX counter -1.7, Pf growth 96h 4.65µM* and Pf growth 48h inconclusive.
COc1ccc(Cc2nc(-c3ccccn3)no2)cc1 was read as Shiga toxin inh 28.6, CHX counter 41.1*, Pf growth 96h 194.8% and Pf growth 48h 93.4%.
CC[C@H](C)[C@H](NC(=O)CNC(=O)[C@H](C)NC(=O)[C@H](C)N)C(=O)NCC(=O)N[C@H](C(=O)N[C@@H](CC(C)C)C(=O)N[C@H](C(=O)N[C@H](C(=O)O)C(C)C)[C@@H](C)O)[C@@H](C)CC was read as Shiga toxin inh -6.1 and CHX counter -6.3.
`CSc1ccc(/C=N/NC(=O)c2cccc(O)c2)cc1` gave Shiga toxin inh 76.0, CHX counter 27.0*, Pf growth 96h 97.9% and Pf growth 48h 151.9%.
CCN(Cc1ccccc1)C(=O)CCS(=O)(=O)c1ccc2c(c1)n(C)c(=O)c(=O)n2C was read as Shiga toxin inh 6.8, CHX counter -1.1, Pf growth 96h 3.7µM* and Pf growth 48h -27.9%.
`Cc1ccc(N=C2CCCCCN2C)c(C#N)c1` gave Shiga toxin inh 6.9, CHX counter 2.3, Pf growth 96h inconclusive and Pf growth 48h 23.1%.
`Cc1ccc(NC(=O)CCCc2ccccc2)c([N+](=O)[O-])c1` gave Shiga toxin inh 35.1*, CHX counter 32.0*, Pf growth 96h 1.6% and Pf growth 48h 89.3%.
`CC(C)Cc1cc(C(=O)Nc2sc3c(c2C#N)CCC3)no1` gave Shiga toxin inh -8.6, CHX counter -0.3 and Pf growth 96h inconclusive.
CC(=O)N1CCN(c2ccc(NCc3ccco3)cc2)CC1 was read as Pf growth 96h inconclusive and Pf growth 48h -5.3%.
Cc1ccc(C(C(=O)NC2CCCCC2)N(Cc2ccco2)C(=O)Cn2cnc3ccccc32)cc1 (stereo not drawn) was read as Shiga toxin inh 0.6, CHX counter 7.3, Pf growth 96h -7.8% and Pf growth 48h 11.7µM*.
Screening CCN(CC)C(=O)Oc1ccccc1NC(C)=O returned Shiga toxin inh -2.3, CHX counter -2.9, Pf growth 96h 9.28µM* and Pf growth 48h 7.8%.
Screening O=S(=O)(Nc1ccc2c(c1)oc1ccccc12)N1CCCC1 returned Shiga toxin inh 22.3, CHX counter 19.9*, Pf growth 96h 48.7% and Pf growth 48h 108.4%.
O=C(Cn1cnc2ccccc2c1=O)N1CCN(Cc2ccccc2)CC1 was read as Shiga toxin inh -12.9, CHX counter 1.0, Pf growth 96h -3.3% and Pf growth 48h -12.1%.
O=C(N/N=C/c1ccc(C(F)(F)F)cc1)c1ccc(O)cc1 was read as Shiga toxin inh 44.4*, CHX counter 31.7*, Pf growth 96h 20.7% and Pf growth 48h 12.8%.
For COc1ccc(C(=O)Nc2nnc(C(F)(F)F)s2)cc1 the results were Shiga toxin inh 98.2*, CHX counter 26.9* and Pf growth 48h 142.6%.
COc1ccc(-n2c(SCc3ccc([N+](=O)[O-])cc3)nnc2-c2ccccc2)cc1 was read as Shiga toxin inh -6.1, CHX counter 2.6, Pf growth 96h inconclusive and Pf growth 48h inconclusive.
For CCOC(=O)c1ccc(NC(=O)Nc2ccon2)cc1 the results were Shiga toxin inh 66.2*, CHX counter 30.6*, Pf growth 96h -3.3% and Pf growth 48h -1.2%.
